High-throughput results from PubChem BioAssay.
In the library only some 3.1% were active in any assay of this set; here they are far more common.
Vif-APOBEC3G blk: Vif-A3G binding inhibition; Q9HC16; HeLa A3G-eYFP + Vif (tagged APOBEC3G with the HIV-1 protein that degrades it), YFP fluorescence, overnight; Potency, µM (titrated, usually from 46.1 µM), for the others: at the highest dose activity, negative = active, actives largely listed as inhibitors; 410,000 compounds, 0.076% hits; further: potency means the concentration at half of the fitted maximal effect; on the % scale 0 is the no-effect control and ±100 the full control effect; nearly all actives have a fitted effect of over 60% in size
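Read-out is eYFP fluorescence (Ex 488/Em 500-530) from Vif-expressing HeLa A3G-eYFP cells; more signal means A3G escaped Vif-mediated degradation. Cells plated overnight, compound pinned in, incubated overnight at 37 deg C.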
TSHR antagonist: blocks TSH signaling through the human TSH receptor | activity change, negative = inhibition, % at 11.5 µM | AID 504810 | 330,000 compounds, 0.2% hits | TSHR-expressing cells, TSH-stimulated cAMP HTRF, 2 h; active compounds read low | P16473;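 active means activity change below a set negative limit, meaning inhibition stronger than a set level, cut at about -70% in these data; inconclusive means activity change between two set negative limits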; further: on the % scale 0 is the no-effect control and ±100 the full control effect
Target sequence (P16473 whole entry, looked up): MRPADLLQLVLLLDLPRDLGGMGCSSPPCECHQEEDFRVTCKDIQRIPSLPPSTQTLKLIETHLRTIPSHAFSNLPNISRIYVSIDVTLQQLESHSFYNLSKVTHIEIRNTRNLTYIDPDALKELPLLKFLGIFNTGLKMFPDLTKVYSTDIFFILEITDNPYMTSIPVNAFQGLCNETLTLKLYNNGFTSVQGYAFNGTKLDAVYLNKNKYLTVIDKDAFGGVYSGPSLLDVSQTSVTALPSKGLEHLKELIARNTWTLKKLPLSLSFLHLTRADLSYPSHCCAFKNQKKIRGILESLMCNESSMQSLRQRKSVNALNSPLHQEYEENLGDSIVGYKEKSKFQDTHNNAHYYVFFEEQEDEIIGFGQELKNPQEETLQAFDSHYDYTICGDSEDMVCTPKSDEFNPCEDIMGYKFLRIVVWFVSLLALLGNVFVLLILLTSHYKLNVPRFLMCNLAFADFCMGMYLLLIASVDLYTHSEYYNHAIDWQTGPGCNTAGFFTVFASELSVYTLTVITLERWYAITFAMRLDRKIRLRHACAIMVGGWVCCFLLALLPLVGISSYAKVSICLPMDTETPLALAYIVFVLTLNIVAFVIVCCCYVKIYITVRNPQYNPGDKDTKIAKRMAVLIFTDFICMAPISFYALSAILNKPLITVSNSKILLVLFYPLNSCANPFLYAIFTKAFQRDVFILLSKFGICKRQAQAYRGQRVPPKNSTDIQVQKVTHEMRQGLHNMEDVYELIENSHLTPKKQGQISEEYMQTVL
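Freshly harvested TSHR cells receive pin-tooled compound, then EC80 TSH at 4nM final. After 2 hours at 37 deg C, antibody in lysis buffer and cAMP-d2 are added; 30 minutes at ambient temperature precede the HTRF read.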
VDR inhibitor: inhibitors of human vitamin D receptor; AID 504847; 400,000 compounds, 0.93% hits; P11473; Potency, µM, for the others: max response, negative = inhibition, hits mostly inhibitors; VDR-SRC2-3 peptide fluorescence polarization, 2 h; further: potency means the concentration at half of the fitted maximal effect; on the % scale 0 is the no-effect control and ±100 the full control effect
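FP read-out; VDR + SRC2-3 coactivator peptide; 23 nl compound by pintool; 2 h RT incubation; reagents held at 4 deg C, protected from light.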
PLK1 PBD inh: blocks phosphopeptide binding to human PLK1 polo-box domain; Plk1 PBD binding of FITC phosphopeptide, fluorescence polarization; 360,000 compounds, 2.8% hits; P53350; AID 720504; Potency, µM, without a hit: max response, negative = inhibition, usual class: inhibitors; further: potency means the concentration at half of the fitted maximal effect; series mostly up to about 57 µM; on the % scale 0 is the no-effect control and ±100 the full control effect; nearly all actives have a fitted effect of over 65% in size
Vif-APOBEC3F blk: blocks the Vif interaction with APOBEC3F. 390,000 compounds, 0.2% hits. HeLa A3F-eYFP + Vif (tagged APOBEC3F with the HIV-1 protein that degrades it), YFP fluorescence increase. Potency, µM (doses to about 46.1 µM), for inactives: at the highest dose activity, negative = active; further: potency means the concentration at half of the fitted maximal effect; % of control where 0% means no effect; nearly all actives have a fitted effect of over 65% in size
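Fluorescence increase (Ex 488/Em 500-530) after overnight compound treatment at 37 deg C flags inhibition of Vif-driven A3F-eYFP loss in stable HeLa A3F-eYFP/Vif cells seeded overnight beforehand.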
* = called active by the depositor; u = inconclusive; x = not tested or not shown. Unless noted, the call rests on the fitted dose curve; in most records, active means well fitted curve in the direction sought with a large enough effect; inconclusive means small, poorly fitted or top-dose-only effect, or another doubt; inactive means no such curve, though single readings can be large; an effect the other way counts as inactive or inconclusive.

SMILES	Vif-APOBEC3G blk	TSHR antagonist	VDR inhibitor	PLK1 PBD inh	Vif-APOBEC3F blk
CC1(C)CC(=O)C(C(C#Cc2ccccc2)C2=C(O)CC(C)(C)CC2=O)=C(O)C1	-5%	16	22µM*	4.2µM*	-1%
COc1ccc(CNC(=O)CSC(=S)N2CCCC2)cc1	-3%	1	-17%	-15%	u
COc1ccc(Cc2nn3c(-c4ccccc4Br)nnc3s2)cc1	0%	-3	-4%	-3%	-2%
C=C1C=C(C)n2ncc(C(=O)Nc3ccccc3C(=O)OC)c2N1	-3%	x	x	x	x
CC1(C)C2CCC1(C)C(OC(=O)C[n+]1ccccc1)C2 (stereo not given)	3%	5	22µM*	19µM*	1%
O=Nc1c(O)ccc2cc(S(=O)(=O)O)ccc12	0%	x	79µM*	-17%	-14%
O=C(/C=C/c1ccco1)Oc1ccc(C(=S)N2CCOCC2)cc1	-6%	1	u	12µM*	5%
Cc1ccc(Cl)cc1NC(=O)CSC(N)=O	0%	-3	45µM*	u	4%
C/C(=N/Nc1ccc(C(=O)O)cc1)c1ccc2c(c1)Nc1ccccc1S2	-19%	x	-9%	30µM*	-2%
CCOc1ccc(CCNC(=O)CCc2c(C)nc3c(-c4ccccc4)c(C)nn3c2C)cc1OCC	-4%	x	-13%	x	-9%
CCOC(=O)/C=C/CCC/C=C/C(=O)c1ccccc1	x	x	8.9µM*	x	x
CCN(CC)c1cc(C)nc2nc(-c3ccc(C)cc3)nn12	5%	x	1%	x	3%
COc1ccc(-n2nnc3c(SC(C(C)=O)C(=O)N(C)C)ncnc32)cc1 (stereo not given)	-1%	15	7.1µM*	24µM*	-9%
CC(C)[C@@H]1CC[C@@H](C)C[C@@H]1P(=O)(c1ccccc1)c1ccccc1	x	-13	-4%	x	x
O=C(O)CCC(=O)Nc1ccccc1Oc1ccccc1	0%	4	79µM*	27µM*	4%
Cc1cc2nc3c(=O)[nH]c(=O)nc-3n(C[C@H](O)[C@H](O)[C@H](O)COP(=O)(O)OP(=O)(O)OC[C@H]3O[C@@H](n4cnc5c(N)ncnc54)[C@H](O)[C@@H]3O)c2cc1C	x	x	-11%	x	x
COc1cccc(NC(=O)Nc2nc(-c3ccc(OC)c(OC)c3)cs2)c1	u	-94*	-6%	-12%	-13%
Cc1cnc2c(C)ccc(C)c2c1/C=C/c1ccc(N(C)C)cc1	-2%	x	x	x	x
COC(=O)c1c(N)sc(C(=O)NCCc2ccccc2)c1C	-8%	-6	-9%	21µM*	8%
CN(C(=O)COC(=O)CSc1ccc([N+](=O)[O-])cc1)c1ccccc1	0%	-16	89µM*	13µM*	6%
CC(C)c1nnc(NC(=O)c2cccc(NC(=O)C(F)(F)F)c2)s1	-5%	3	1%	21µM*	7%
CCOc1ccc(NC(=O)c2cc(S(=O)(=O)N3CCCCCC3)cn2C)cc1	2%	x	1%	x	-7%
CCOc1ccc(C(=O)Nc2cc(-c3nc4ccccc4[nH]3)ccc2C)cc1[N+](=O)[O-]	-8%	21	5%	4%	6%
CCOc1ccc(S(=O)(=O)c2cn(Cc3ccc(C)cc3)c3ccc(OC)cc3c2=O)cc1	3%	x	-10%	x	1%
CCCCn1cc(S(=O)(=O)c2cccc(C)c2)c(=O)c2cc(F)c(N3CCOCC3)cc21	-3%	x	10%	x	-2%
SMILES	Vif-APOBEC3G blk	TSHR antagonist	VDR inhibitor	PLK1 PBD inh	Vif-APOBEC3F blk
C[C@@]12CCC[C@H]1C1CC[C@H]3C[C@H](O)CC[C@]3(C)C1CC2 (stereo not given in full)	x	x	4%	x	x
CCCCCCc1cc2cc(-c3nnc(-c4ccccc4O)o3)c(=O)oc2cc1O	3.2µM*	-17	8%	-24%	u
CC(=O)c1cccc(N=Nc2c(-c3ccccc3)[nH]n(-c3ccccc3)c2=O)c1	-3%	-7	-7%	24µM*	10%
Cc1sc(-n2cccc2)c(C(C)NC(=O)Nc2ccccc2Cl)c1C (stereo not given)	x	x	4%	x	x
Cc1ccc(S(=O)(=O)N2CCCCC2)cc1NC(=O)CSc1ncn[nH]1	-220%	4	-6%	-9%	-8%
CCC(=O)Nc1sc(Cc2ccccc2)c(C)c1C(N)=O	1%	-3	-9%	27µM*	13%
O=C(c1cccs1)N(Cc1ccco1)c1ccc(O)cc1	-1%	x	0%	x	x
COc1ccc(NS(=O)(=O)c2ccc(N3CCCC3)c(NC(=S)Nc3ccc(SC(F)F)cc3)c2)cc1	-1%	10	u	4.7µM*	10%
COC(=O)c1ccccc1NC(=S)NC(=O)c1cccc2ccccc12	0%	-3	u	6.7µM*	6%
CC/C(C)=C1/NC(=O)NC1=O	3%	x	8%	-15%	1%
COC(=O)[C@H]1O[C@@H](c2cc(OC)c(C)c(OC)c2OCc2ccccc2)[C@H](C)[C@@H]2O[C@]12C	x	x	0%	x	x
NCCCN(Cc1ccc(Cl)cc1)c1ccc(Br)cn1	x	x	-20%	x	x
COc1ccc(F)cc1S(=O)(=O)n1cc(C)nc1-c1ccccc1	-1%	0	u	4.2µM*	3%
CC(C)c1ccc(CCNC(=O)CSC(=S)N2CCCC2)cc1	2%	-6	-19%	27µM*	6%
CC(C)(C)n1ncc2c(=O)n(Cc3ccc([S+](=O)([O-])N4CCOCC4)cc3)cnc21	0%	x	x	x	x
CCOC(=O)c1c(-c2ccccc2)n(C)c2ccc(O)cc12	-1%	-7	-3%	-2%	-4%
O=C(NCC#CCOCc1ccccc1)c1ccccc1	-1%	-5	-11%	27µM*	-4%
O=C(O)c1cccc2c1C(=O)c1ccc(-c3ccc(F)cc3OCc3ccccc3)cc1S2(=O)=O	-20%	-10	-8%	21µM*	1%
COc1cc(NCCCCC(C)N)c2nccc(C)c2c1 (stereo not given)	-12%	x	x	-3%	0%
CC1CCN(C(=S)c2ccc(N(C)C)cc2)CC1	-1%	-1	-4%	30µM*	3%
CN(C)c1ccc(/C=C/c2sc3ccccc3[n+]2Cc2ccccc2)cc1	-7%	x	x	x	x
CS(=O)(=O)c1ccc(/C=C2\C=Cc3ccccc32)cc1	-1%	x	x	x	x
CCc1cccc(NC(=O)COC(=O)c2ccccc2OCc2ccccc2Br)c1	2%	x	x	x	x
CCc1ccc(S(=O)(=O)c2cn(Cc3ccccc3)c3cc(N4CCCC4)c(F)cc3c2=O)cc1	2%	x	15%	x	0%
